Compounds with a hit are over-represented: about 4% of the library has one in this group of screens.
UGM FP inh – M. tuberculosis UGM enzyme inhibitors, primary screen, biochemical, fluorescence polarization, single point; inhibition, % at 10 µM; hit rate 0.06% among 320,000; purified UGM, fluorescence polarization probe displacement; in the data active = inhibition above about 10%, passing the limit was not always enough
Mtb betalactam – beta-lactam sensitization of Mtb H37Rv, H37Rv | M. tuberculosis H37Rv growth with meropenem, percent inhibition | inhibition, % at 25 µM | hit rate 0.27% among 330,000 | AID 434955, 2010; call rule not given here;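 note: growth measured after seven days incubation then overnight dye step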
RecA splice inh – Mtb RecA intein splicing inhibitors, primary screen, biochemical, fluorescence, HTS | inhibition, % (test concentration not listed) | hit rate 0.75% among 290,000 | Protein RecA (Mycobacterium tuberculosis (strain ATCC 25618 / H37Rv)), P9WHJ3 | cell-free RecA intein splicing; in the data active = inhibition above about 30%
GDH-TPI inh – GDH-TPI coupling enzyme inhibitors, primary screen, artefact control for M. tuberculosis FBA inhibitor project, biochemical, absorbance, full deck. hit rate 1.2% among 360,000. GDH-TPI coupled enzyme counterscreen, NADH absorbance. AID 588335, 2011. inhibition, % at 4.8 µM; in the data active = inhibition above about 30%
Mtb FBA inh – Mtb FBA enzyme inhibitors, primary screen, biochemical, fluorescence, strain H37Rv. Fructose-bisphosphate aldolase (Mycobacterium tuberculosis (strain ATCC 25618 / H37Rv)), …. purified M. tuberculosis FBA, fluorescence read-out. inhibition, % at 1 µM. hit rate 2.3% among 360,000. AID 588726, 2011; in the data active = inhibition above about 27%
Rv3671c inh – Rv3671c serine protease inhibitors, primary screen, biochemical, fluorescence polarization, M. tuberculosis H37Rv; P9WHR9; inhibition, % at 5.96 µM; hit rate 0.048% among 320,000; AID 2606, 2010; in the data active = inhibition above about 38%;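 note: extracellular domain of Rv3671c used as enzyme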
Target sequence (P9WHR9 whole entry, looked up, the tested form may be a part): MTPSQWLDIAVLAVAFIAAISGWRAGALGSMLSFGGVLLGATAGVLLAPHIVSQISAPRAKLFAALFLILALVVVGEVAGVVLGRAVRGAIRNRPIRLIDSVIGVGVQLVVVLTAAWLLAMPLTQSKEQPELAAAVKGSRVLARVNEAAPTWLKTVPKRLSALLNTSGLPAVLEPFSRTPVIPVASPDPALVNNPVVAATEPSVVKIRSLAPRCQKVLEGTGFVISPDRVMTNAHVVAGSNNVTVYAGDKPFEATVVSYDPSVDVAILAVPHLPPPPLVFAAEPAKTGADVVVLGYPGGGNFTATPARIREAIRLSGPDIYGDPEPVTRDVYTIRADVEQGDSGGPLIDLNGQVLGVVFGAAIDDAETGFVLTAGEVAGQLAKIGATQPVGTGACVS
Large screens that a line does not name were inactive.

CC(=O)N1N=C(c2ccc(C)o2)CC1c1ccc(F)cc1 (stereo unspecified)	GDH-TPI inh 71
CCc1ccc(C2C(C#N)=C(N)SC(N)=C2C#N)cc1	GDH-TPI inh 30.8
CCC(=O)CC(c1ccccc1)c1c(O)c2ccccc2sc1=O (stereo unspecified)	none
O=C(O)c1cc(N/N=C/C=C/c2ccccc2[N+](=O)[O-])ccc1Cl	GDH-TPI inh 38.2
CC1(C)OC(c2ccccc2)=C/C(=C/C=Nc2ccccc2)O1	none
O=C(N/N=C/c1c[nH]c2ccccc12)c1cccc(O)c1	none
CN(C)C(=O)c1cn(-c2ccccc2)nc1-c1cc2ccccc2o1	none
OCc1nc2nc(Cl)c(Cl)nc2[nH]1	none
CCCn1c(N)c(N(CCOC)C(=O)c2ccc(-c3ccc(Cl)cc3)o2)c(=O)[nH]c1=O	none
COC(=O)C1=CN(C(C)C)C=C(C(=O)OC)C1c1cccc(OC)c1	Mtb FBA inh active
O=C(O)c1ccccc1-c1ccccc1C(=O)NCc1ccccc1Cl	none
COC(=O)c1ccccc1-c1ccc(/C=N/Nc2nc(N3CCCC3)nc(N3CCCC3)n2)o1	GDH-TPI inh 60.5
COc1ccc(/C=N/NC(=O)c2cccnc2)c(C(=O)O)c1OC	GDH-TPI inh 32
COc1ccc(OCc2nnc(SCC(=O)NC3CC3)n2C)cc1	none
COc1ccc(NC(=O)C[C@H]2C(=O)N(c3ccc(Br)cc3)C[C@@H]2CSC)cc1	none (no result: UGM FP inh, Mtb betalactam, RecA splice inh, Rv3671c inh)
C=C(C)C(=O)NC1=NN(c2ccccc2)C(=O)C1	RecA splice inh 73
Cc1nc(S/C(=C/c2ccc(-c3cccc(Cl)c3)o2)C(=O)O)n[nH]1	none
Cc1ccc(C(C(=O)NCC2CCCO2)N(C(=O)c2snc(C(N)=O)c2N)c2ccc(F)cc2)o1 (stereo unspecified)	none
Cn1cnc2nc[nH]c2c1=O	none (no result: UGM FP inh, Mtb betalactam, RecA splice inh, Rv3671c inh)
CC(O)CNc1cc(N)c([N+](=O)[O-])cc1[N+](=O)[O-] (stereo unspecified)	GDH-TPI inh 42.9
CCC(N=c1cc(-c2ccc(OC)cc2)oc2ccc(C)cc12)C(=O)O (stereo unspecified)	GDH-TPI inh 31.1, Mtb FBA inh active
Cc1cccc(N=c2oc3cc(O)ccc3cc2C(N)=O)c1	Mtb FBA inh active
CCCCN(CC)CCCNC(=O)c1cc2cc3ccc(OC)cc3nc2o1	GDH-TPI inh 36.5, Mtb FBA inh active
COc1ccc(N2C(=O)CSC23C(=O)N2c4c(cccc43)C(C)=CC2(C)C)cc1 (stereo unspecified)	RecA splice inh 33
Cc1cc(=O)[nH]c(N/N=C/c2ccccc2Cl)n1	none
Cc1cnc(NC(=O)c2sc(Nc3ccccc3)nc2N)o1	GDH-TPI inh 31
O=C(NCCO)c1cccc(-c2cnc3cccnn23)c1	Mtb FBA inh 156.1 (no result: UGM FP inh, Mtb betalactam, RecA splice inh, Rv3671c inh)
CCOC(=O)CSc1nc(C)cc(=O)[nH]1	none
CCOC(=O)c1sc2nc(CC(=O)OC)nc(NCCN(CC)CC)c2c1C	Mtb FBA inh 132.0
CC1=Nc2ccccc2/C1=C\c1nc(-c2ccccc2)oc1O	none
COc1cc(/C=C2\SC(=O)N(CC(=O)Nc3ccc(C)cc3)C2=O)cc(Cl)c1OCC(=O)O	GDH-TPI inh 33.3
CCOC(=O)CSc1nc2ccccc2c(=O)n1Cc1ccco1	none
CC1(C)CC(=O)c2c(O)cc(OCC(=O)N3CCN(c4ccc(F)cc4)CC3)cc2O1	none
CCC(Oc1ccccc1)C(=O)Nc1ccc(S(=O)(=O)Nc2cc(C)on2)cc1 (stereo unspecified)	none
CC(C)c1c(C(=O)N/N=C/c2cccc(OCc3ccccc3)c2)nnn1-c1nonc1N	none
CCCOc1ccc(-c2nc(C#N)c(N3CCc4ccccc4C3)o2)cc1	none
Cc1ccc(NC(=S)N/N=C/c2ccc(Cl)c([N+](=O)[O-])c2)cc1	GDH-TPI inh 33.3 (no result: Mtb betalactam)
CCOC(=O)CNC(=O)CSc1nnc(NC(=O)c2ccc(S(=O)(=O)N3CCOCC3)cc2)s1	none
Cc1ccc(CN2CCSc3ccc(C(=O)NCCCN4CCN(C)CC4)cc32)cc1	Mtb FBA inh 161
CC1CCCCN1C(=O)c1cc2c(=O)n3ccccc3nc2s1 (stereo unspecified)	Mtb FBA inh 100.7
COc1cccc2[nH]c3c(=O)n(CCCN4CCOCC4)cnc3c12	Mtb FBA inh 147
Cc1cc(-c2nc3ncccc3o2)ccc1NC(=O)CC(C)C	Mtb FBA inh active
COc1ccc(NC(=O)c2ccc(-c3ccc(OC)cc3)s2)cc1	none
CC(CCc1ccccc1)NC(=O)C1CCN(S(=O)(=O)c2ccc(F)cc2)CC1 (stereo unspecified)	none
CC[C@]1(C(=O)OC)[C@H]2C(=O)N(C)C(=O)[C@H]2[C@H]2CN=C(SCc3ccc(C#N)cc3)N21	none (no result: UGM FP inh, Mtb betalactam, RecA splice inh, Rv3671c inh)
Cc1cc(=O)oc2c3c(cc(OCC(=O)NC(C)C)c12)OC(C)(C)CC3	Mtb FBA inh active (no result: Rv3671c inh)
Cc1nc(CCNC(=O)CC2C(=O)NCCN2Cc2ccccc2)nc2c1CCC2 (stereo unspecified)	none (no result: Rv3671c inh)
Fc1ccc(-c2csc(Nc3ccccn3)n2)cc1	none (no result: RecA splice inh)
CCOC(=O)c1c(C)[nH]c(C(=O)N/N=C\c2ccccc2O)c1C	none
O=C(O)c1cc(S(=O)(=O)Nc2cc(Cl)ccc2Oc2ccccc2)ccc1O	none (no result: UGM FP inh, RecA splice inh)
COc1ccc2cc(/C=C/C(=O)N3CCN(CC(=O)N4CCCCCC4)CC3)ccc2c1	Mtb FBA inh 30 (no result: RecA splice inh)
C/C(CC(=O)NCc1ccco1)=N\NC(=O)c1ccc([N+](=O)[O-])cc1Cl	RecA splice inh 69
CC1(C)Cc2c(cnn2-c2ccc(F)cc2)C(NC(=O)c2cnccn2)C1 (stereo unspecified)	none
N#Cc1ccc(N)cc1OCCCN1CCCCC1	none (no result: UGM FP inh, Mtb betalactam, RecA splice inh, Rv3671c inh)
Cc1ccc(/C=C/C(=O)Nc2nccs2)o1	GDH-TPI inh 51.6
NS(=O)(=O)c1cc(C(=O)N=Nc2c(O)[nH]c3ccccc23)ccc1Cl	GDH-TPI inh 34
CC(=O)c1ccc(Nc2nc(C(N)C3CCCCC3)cs2)cc1 (stereo unspecified)	GDH-TPI inh 33.6 (no result: UGM FP inh, Mtb betalactam, RecA splice inh, Rv3671c inh)
